This note sets out measurements from PubChem BioAssay (NCI).

Compounds without any hit were thinned out: in the full panel of roughly 79,000, 15% have a hit. A number with no mark means an inactive call. Calls of active or inactive are those of the source. Cut-off read from the data, not from the text of the source: active = growth inhibition above about 70%; inactive = the rest.

The assay is described as follows: NCI Yeast Anticancer Drug Screen. Data for the cln2 rad14 strain (AID 165).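 Note: 0% = growth equal to vehicle treated cultures.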 Conditions: S. cerevisiae cln2 rad14 strain, at 50.0 µM (retest, dose inferred, filed as 5.0), stronger effect = higher value. Summed up:
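Relative to vehicle controls, growth inhibition of compound-treated cln2 rad14 yeast was recorded.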
For the molecule `CCCCCCCCCCCCCCOC(=O)C(N)Cc1ccc(O)cc1` (stereo not given), the growth inhibition is 94% (active).

`CN(C)c1ccc(C(O)(Cc2cccc(C#N)c2)c2ccc(N(C)C)cc2)cc1`: the growth inhibition is -16%.

As to `O=C(NNC(=O)c1cccc(C(=O)NNC(=O)c2ccc(Cl)c(Cl)c2)n1)c1ccc(Cl)c(Cl)c1`, the growth inhibition is 76% (active).

As to `C=C1C(=O)O[C@H]2[C@H](OC(C)=O)[C@@H](C)CCC/C(C)=C/CC[C@@]3(C)O[C@@H]3C[C@@H]12`, the growth inhibition was 95% (active).

Take `O=C(c1ccccc1)C1OC1c1ccccc1Cl` (stereo not given): the growth inhibition was 23%.

Turning to `[N-]=[N+]=Nc1ccc(SSCCC(=O)ON2C(=O)CCC2=O)cc1`, the growth inhibition was 97% (active).

`Cc1cc(N(CCC#N)CCC#N)ccc1/C(N=Nc1cccc([N+](=O)[O-])c1)=N/NC(=O)c1cc(Cl)ccc1O`: the growth inhibition was 28%.

With `CC(C)/C(Cl)=N\OC(=O)Nc1ccc(S(N)(=O)=O)cc1`, the growth inhibition is 33%.

For the molecule `CCCCCCCCCCCCCC(=O)OCC(O)CO` (stereo not given), the growth inhibition is 10%.

Take `O=C1C=CC(=O)N1C1CCCCC1`: the growth inhibition was 99% (active).

Turning to `CCCCCCCCCCCC(=O)OCC1OC(n2cc(F)c(=O)[nH]c2=O)C(N)C(O)C1O` (stereo not given), the growth inhibition is 22%.

Consider `CN(C)c1ccc(C2C=C(c3ccccc3)Oc3ccccc32)cc1` (stereo not given), for which the growth inhibition is 94% (active).

For the molecule `CS(=O)(=O)OCCN(CCOS(C)(=O)=O)c1ccc(C=Nc2cccc(Cl)c2)cc1`, the growth inhibition is 86% (active).

Turning to `O=C1C(=O)N(c2cc(Cl)ccc2Cl)C(=O)C(=O)C1c1nc2ccccc2o1`, the growth inhibition was 10%.

For the molecule `CC1=NC(=Cc2ccc(Cl)cc2)C(=O)N1n1c(-c2ccccc2)nc2ccccc2c1=O`, the growth inhibition is 83% (active).
